Compound activity as filed in PubChem.
Sampled rows, rich in hits. Any-hit rate of the full collection: about 9.2%.
Rab9 promoter act – activators of Rab9 promoter; Huh7 Rab9 promoter-luciferase reporter, luminescence, 24 h; Potency, µM (doses to about 9.22 µM), for the others: at the top dose activation, negative = inhibition, most hits filed as activators; actives 2.8% (n = 320,000); further: % of control where 0% means no effect; nearly all actives have a fitted effect of over 60% in size
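Luminescence read-out: Huh7 cells stably expressing Rab9-luciferase, treated 24 h with compound at 37 °C, then lysed with luciferase reagent for 10 min at ambient before reading.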
FLuc counter – counter-screen for miR-21 project: firefly luciferase inhibitors or activators. AID 588342. purified FLuc, Km substrates, luminescence inhibition. P08659. actives 6.9% (n = 360,000). Potency, µM (highest dose often 57.5 µM), inactives show at the top dose activity change, negative = inhibition, hits mostly inhibitors;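 further: plate controls were vehicle for no effect and reference inhibitor for full effect; nearly all actives have a fitted effect of over 55% in size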
Target sequence (P08659 whole entry, looked up): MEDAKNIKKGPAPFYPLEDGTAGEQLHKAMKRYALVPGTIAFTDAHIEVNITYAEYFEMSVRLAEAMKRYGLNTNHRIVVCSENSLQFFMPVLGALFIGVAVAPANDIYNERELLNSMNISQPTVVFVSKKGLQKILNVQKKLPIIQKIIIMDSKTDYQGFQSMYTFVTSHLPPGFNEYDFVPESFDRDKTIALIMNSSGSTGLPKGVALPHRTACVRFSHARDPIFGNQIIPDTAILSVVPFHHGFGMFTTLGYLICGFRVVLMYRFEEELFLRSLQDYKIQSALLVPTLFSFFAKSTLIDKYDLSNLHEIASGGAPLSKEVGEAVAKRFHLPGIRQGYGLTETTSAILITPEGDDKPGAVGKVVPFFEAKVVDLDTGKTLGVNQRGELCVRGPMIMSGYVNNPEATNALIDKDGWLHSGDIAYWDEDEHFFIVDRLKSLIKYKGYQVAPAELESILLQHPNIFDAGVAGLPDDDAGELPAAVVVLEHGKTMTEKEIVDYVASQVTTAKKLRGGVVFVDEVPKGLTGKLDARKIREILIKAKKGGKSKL
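Biochemical qHTS of compounds, final roughly 60 µM downward over six points, against 10 nM purified firefly luciferase using Km concentrations of substrates (10 uM D-luciferin, 10 uM ATP) in Tris acetate pH 7.5 buffer; luminescence output.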
ELG1 repair inh – inhibitors of ELG1-dependent DNA repair in HEK293T cells; HEK293T ELG1-luciferase reporter, luminescence, 16 h; DNA damage induced by 5-fluorouridine; Potency, µM (highest dose often 46.1 µM), for inactives: at the top dose activity change, negative = inhibition, actives largely listed as inhibitors; actives 2.3% (n = 330,000); AID 504467; further: on the % scale 0 is the no-effect control and ±100 the full control effect; nearly all actives have a fitted effect of over 55% in size
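Cells (2,000 per well) received 5-fluorouridine plus test compound or DMSO and were incubated 16 hr at 37 °C, 5% CO2. Luciferase activity was read by luminescence 30 min after ONE-Glo addition; signal suppression marked inhibition of damage-induced ELG1 function.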
SMN2 splice enh – increases expression of the SMN2 splice variant. Potency, µM (top dose mostly 46.1 µM), without a hit: at the highest dose activity change, positive = activation, hits mostly activators. AID 1458. HEK293 SMN2-luciferase splicing reporter, luminescence, 30-36 h. actives 2.8% (n = 210,000); further: % of control where 0% means no effect; nearly all actives have a fitted effect of over 55% in size
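HEK293 cells carry an SMN2 […]–luciferase reporter in which exon 7 inclusion puts luciferase in frame. Cells were plated 10-12 h before compound addition, then incubated 30-36 h at 37C. ONE-Glo luminescence was read; sodium butyrate at 4.5 mM final served as control.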
ELG1 genotoxic – induces genotoxicity in HEK293T cells with luciferase-tagged ELG1 | HEK293T ELG1-luciferase reporter, luminescence, 16 h | AID 504466 | Potency, µM (series often up to 46 µM), for the others: top-dose activity change, positive = activation, actives largely listed as activators | actives 1.3% (n = 330,000); further: % of control where 0% means no effect; nearly all actives have a fitted effect of over 60% in size
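ELG1-luciferase HEK293T cells, 2,000/well; compound pinned in; 16 hr, 37 °C, 5% CO2; ONE-Glo, 30 min RT; luminescence on CCD imager.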
NPC1 prom act – activators of NPC1 promoter | actives 2.4% (n = 320,000) | Potency, µM (series often up to 9.22 µM), inactives show at the highest dose activation, hits mostly activators | Huh7 NPC1 promoter luciferase reporter, 24 h | AID 485313; further: % of control where 0% means no effect; nearly all actives have a fitted effect of over 60% in size
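Stable NPC1-promoter luciferase Huh7 line; cpd (DMSO) 24 h, 37 °C, 5% CO2; Amplite luciferase reagent 10 min RT; luminescence readout. qHTS format.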
* = called active by the depositor. The call rests on the fitted dose curve; in most records, active means well fitted curve in the direction sought with a large enough effect; inconclusive means small, poorly fitted or top-dose-only effect, or another doubt; inactive means no such curve, though single readings can be large; an effect the other way counts as inactive or inconclusive. Potency means the concentration at half of the fitted maximal effect.

Cc1cccc(NC(=O)c2nc[nH]c2C(=O)NCCCCCNC(=O)OC(C)(C)C)c1 was read as Rab9 promoter act -2%, FLuc counter -18%, ELG1 repair inh 21µM*, ELG1 genotoxic -12% and NPC1 prom act 5%.
Screening COc1ccc(NC(=O)CN(c2ccccc2)S(=O)(=O)N(C)C)cc1Cl returned Rab9 promoter act -3%, FLuc counter 1%, ELG1 repair inh 14%, SMN2 splice enh -10%, ELG1 genotoxic 1% and NPC1 prom act -7%.
For Cc1nn(Cc2c(F)cccc2Cl)c(C)c1NC(=O)C1CC1 the results were Rab9 promoter act -7%, FLuc counter 5%, ELG1 repair inh 8%, SMN2 splice enh 22%, ELG1 genotoxic 1% and NPC1 prom act -6%.
Screening COc1ccc(OCc2cc(C(=O)NC(C)Cc3cnccn3)no2)c(Cl)c1 (centres undefined) returned Rab9 promoter act inconclusive, FLuc counter 19µM*, ELG1 repair inh inconclusive, ELG1 genotoxic inconclusive and NPC1 prom act inconclusive.
`CCOC(=O)c1sc(NC(=O)C2CCC2)cc1C` gave Rab9 promoter act inconclusive, FLuc counter 12µM*, ELG1 repair inh inconclusive, SMN2 splice enh 16µM*, ELG1 genotoxic inconclusive and NPC1 prom act inconclusive.
`COc1ccccc1OCC(=O)N/N=C1\CCCCc2ccccc21` gave Rab9 promoter act -2%, FLuc counter -17%, ELG1 repair inh inconclusive, ELG1 genotoxic -7% and NPC1 prom act 1%.
COC(=O)N/N=C\c1ccc(OC/C=C/c2ccccc2)c(OC)c1 was read as Rab9 promoter act 1%, FLuc counter -2%, ELG1 repair inh -1%, ELG1 genotoxic 2% and NPC1 prom act -1%.
For O=C(/C=C/N1CCOCC1)c1coc2ccccc12 the results were Rab9 promoter act 1.4µM*, FLuc counter 9.5µM*, ELG1 repair inh inconclusive, ELG1 genotoxic inconclusive and NPC1 prom act 1.6µM*.
COc1ccccc1NC(=O)CCN1CCC(C(N)=O)CC1 was read as FLuc counter 2% and SMN2 splice enh -13%.
Screening CCn1cc(C(=O)NCc2ccc(C)cc2)c(=O)c2cc(S(=O)(=O)N3CCC(C)CC3)ccc21 returned FLuc counter -3%.
For O=c1c2ccccc2cnn1-c1nc2ccccc2[nH]1 the results were Rab9 promoter act inconclusive, FLuc counter 0.17µM*, ELG1 repair inh inconclusive, ELG1 genotoxic -8% and NPC1 prom act 0.1µM*.
`COc1ccc(OCC(=O)Nc2ccc(-c3nc4cc(C)cc(C)c4o3)cc2)cc1` gave FLuc counter -8% and SMN2 splice enh inconclusive.
`Cc1ccccc1Cn1ccc(NC(=O)c2cc3ncc(Br)cn3n2)n1` gave Rab9 promoter act -2%, FLuc counter 11µM*, ELG1 repair inh inconclusive, SMN2 splice enh 2%, ELG1 genotoxic 0% and NPC1 prom act -2%.
CCc1ccc2nc(N3CCN(C(=O)C(C)(C)C)CC3)sc2c1 was read as Rab9 promoter act 22%, FLuc counter 15µM*, ELG1 repair inh 14%, ELG1 genotoxic 0% and NPC1 prom act 27%.
O=C(NNC(=O)C12CC3CC(CC(C3)C1)C2)c1ccccc1O was read as Rab9 promoter act -28%, FLuc counter 15µM*, ELG1 repair inh 3%, ELG1 genotoxic 1% and NPC1 prom act -11%.
For CCCCCCCC1c2c(c(C)c(C)oc2=O)Oc2c(C)c(C)oc(=O)c21 the results were Rab9 promoter act -4%, FLuc counter 1%, ELG1 repair inh -11%, ELG1 genotoxic -4% and NPC1 prom act -1%.
Screening O=C(N/N=C/c1ccccn1)c1ccc([N+](=O)[O-])cc1Cl returned Rab9 promoter act 2%, FLuc counter 19µM*, ELG1 repair inh inconclusive, ELG1 genotoxic 2% and NPC1 prom act -5%.
COC(=O)c1ccc(CNC(=O)COC(=O)COc2ccc(OC)cc2)cc1 was read as Rab9 promoter act 0%, FLuc counter 0%, ELG1 repair inh 16%, SMN2 splice enh 14%, ELG1 genotoxic 3% and NPC1 prom act -2%.
